# High-throughput results as filed in PubChem BioAssay.
# Shown is part of a subset that was picked to be rich in hits.
# FECH inh: inhibitors of human ferrochelatase. P22830. hit rate 3.3% among 20,000. purified FECH, Ni-mesoporphyrin absorbance 550 nm. calls only at 10 µM (by protocol);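 active = enzyme reaction rate more than 3 SD below the solvent-only control wells on the same plate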;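 note: lower slope than DMSO wells means FECH inhibition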
# Target sequence (P22830 whole entry, looked up): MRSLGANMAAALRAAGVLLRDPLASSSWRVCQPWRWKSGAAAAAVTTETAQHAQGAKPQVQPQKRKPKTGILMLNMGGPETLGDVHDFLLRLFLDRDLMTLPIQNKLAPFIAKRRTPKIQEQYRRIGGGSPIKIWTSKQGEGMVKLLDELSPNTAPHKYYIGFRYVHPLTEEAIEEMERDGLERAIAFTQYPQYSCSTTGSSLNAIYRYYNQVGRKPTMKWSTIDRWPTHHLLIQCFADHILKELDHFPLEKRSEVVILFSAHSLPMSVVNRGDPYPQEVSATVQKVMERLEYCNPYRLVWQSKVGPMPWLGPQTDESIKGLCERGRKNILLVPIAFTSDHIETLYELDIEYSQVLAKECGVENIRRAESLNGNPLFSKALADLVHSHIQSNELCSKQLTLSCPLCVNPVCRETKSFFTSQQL
# * hit, by the source's call; i = inactive; + = active, no number.
SMILES,FECH inh
Cc1cccc(CN2CCN(CC(=O)Nc3ccc(C)c(C)c3)S2(=O)=O)c1,+
Cc1nnsc1CN(C)Cc1ccc(C(=O)Nc2nc(C)n(C)n2)cc1,i
COc1ccc(NC(=O)Cn2c(C(=O)OC(C)C)cc3ccsc32)cc1,i
CCOc1ccc(NC(=O)CN2CCCN(Cc3cccc(C)c3)S2(=O)=O)cc1,+
CCOC(=O)CCc1c(C)nc2nc(CNc3cc(Cl)ccc3OC)[nH]n2c1=O,i
CCc1cc(Sc2ccccc2NC(=O)c2cc(OC)cc(OC)c2)n2nc(C)nc2n1,i
CCc1ccc(NCc2cc(=O)n3[nH]c(NCc4ccc(OC)cc4)nc3n2)cc1,i
COc1ccccc1NCc1nc2nc3c(c(=O)n2[nH]1)CCC3,i
CCOc1ccc(Nc2cc(-c3ccc(C)cc3)nc(C)n2)cc1,i
Cc1ccc(S(=O)(=O)N(Cc2nc3nc(C)cc(C)n3n2)c2ccccc2)cc1,i
CC(=O)c1ccc(N2CCN(S(=O)(=O)c3cc(C(=O)N4CCCC4)cs3)CC2)cc1,+
CCOC(=O)c1ccc2c(c1)NC(=O)C1CCCN21 (centres undefined),i
COc1ccc(-c2ccoc2)cc1CNC1CCCC1,i
COc1cc(OC)c(NC(=O)CN2CCCN(Cc3ccccc3)S2(=O)=O)cc1Cl,+
Cc1ccc(CNC(=O)CN2CCCN(Cc3cccc(C)c3)S2(=O)=O)cc1,i
OCc1ccc(CN2CCC(c3ccnc(-c4cccnc4)c3)C2)o1 (centres undefined),i
Cc1ccc(Cn2c(CNC(=O)c3ccncc3)nc3cccnc32)cc1,i
Cc1ncc(-c2c(-c3ccccc3)ncn2CCc2cccs2)[nH]1,+
O=C(c1csc(S(=O)(=O)N2CCN(c3cccc(Cl)c3)CC2)c1)N1CCCC1,i
COc1ccc(CNc2nc3nc(CNc4ccc(Cl)cc4)cc(=O)n3[nH]2)cc1,i
Cc1cc(C)n2nc(CN(c3ccc(Cl)cc3)S(=O)(=O)c3ccccc3)nc2n1,+
Cc1ccc(C(=O)Nc2cccc(NC(=O)CNC(=O)N(C)C)c2)cc1,i
COc1ccc(CN2CCCN(CC(=O)Nc3ccc(F)c(Cl)c3)S2(=O)=O)cc1,i
Cc1ccc(C(=O)N(Cc2nc3nc(C)cc(C)n3n2)c2cccc(Cl)c2)cc1,i
O=C(NCc1cccnc1-n1cnc2ccccc21)C(=O)Nc1ccccc1,i
SMILES,FECH inh
COc1ccc(CN2CCN(c3cccnc3)CC2)c(OC)c1OC,i
CC(=O)Nc1cccc(-c2ccc3[nH]ncc3c2)c1,i
COc1ccc(-c2cc(N3CCN(C(=O)Nc4ccccc4OC)CC3)ncn2)cc1,i
CC(=O)NCC1CCCN(Cc2ccc(C)c(Cl)c2Cl)C1 (centres undefined),i
Cc1ccccc1OCC(=O)Nc1cccc(OCc2cc(=O)n3cc(Cl)ccc3n2)c1,i
Cc1ccc(-n2c(CN3CCN(S(=O)(=O)c4cc(F)cc(F)c4)CC3)nc3cccnc32)cc1,+
COCCn1c(CNC(=O)c2cccs2)nc2cccnc21,i
CC(C)Cn1cncc1CNc1nc(CCN)nc2ccccc12,i
COc1ccc(NS(=O)(=O)c2ccc3c(c2)CCN3C(=O)CCC(=O)N2CCCCCC2)cc1,i
COc1cccc(-c2cc(N3CCN(S(=O)(=O)c4ccc(F)cc4)CC3)ncn2)c1,i
CCCNC(=O)Cn1c(=O)n(Cc2ccc(C(=O)NC(C)C)cc2)c(=O)c2cc(OC)c(OC)cc21,i
Cc1ccccc1S(=O)(=O)NCc1nc2cccnc2n1CC(C)C,i
COCCNc1nc(Nc2ccc(OC)cc2)c2cnn(-c3ccccc3)c2n1,i
CCn1ncnc1C1CC(=O)Nc2c1c(-c1ccccn1)nn2C (centres undefined),i
CCOC(=O)Cc1ccc(NC(=O)Nc2c(C)nc3nc[nH]n3c2=O)cc1,i
O=C(CN1C(=O)C2CCCCN2C(=O)c2ccccc21)N1CCN(Cc2ccccc2)CC1 (centres undefined),i
CCN1CCc2c(sc(NC(=O)c3ccc(C(C)=O)cc3)c2C(=O)OC)C1,i
Cc1nn(C)c(C)c1-c1ccnc(NC(C)c2ccc(F)cc2)n1 (centres undefined),i
CCc1noc(CN(CC)C(=O)C(C)n2cnc3ccccc32)n1 (centres undefined),+
CCc1ccc(Cn2c(CNS(=O)(=O)c3ccc([N+](=O)[O-])cc3)nc3cccnc32)cc1,+
Cc1ccc(N2C(=O)CCS2(=O)=O)cc1S(=O)(=O)Nc1cccc(Cl)c1C,i
COc1cc(C)c(S(=O)(=O)N2CCN(c3nc(C)cc(N4CCCC4)n3)CC2)cc1C,i
CC(=O)Nc1ccc2c(c1)NC(=O)CC2c1ccnc2ccccc12 (centres undefined),i
CCN(CCN(C)C)c1ncc(NS(=O)(=O)c2ccc(C)cc2C)cc1C(=O)O,i
COc1cccc(NCc2cc(=O)n3[nH]c(-c4ccccc4C)nc3n2)c1,+
SMILES,FECH inh
CC(C)(C)c1cc(CNC(=O)c2cccc(Cn3cccn3)c2)[nH]n1,i
CCc1ccccc1-c1c(-c2ccccc2)ncn1CCC(=O)OC,i
Cc1ccc(C)c(NC(=O)CN2CCN(Cc3ccccc3C)S2(=O)=O)c1,i
CC(=O)c1ccc(NC(=O)C2CCN(c3ncnc4c3nc3n4CCCCC3)CC2)cc1,i
Nc1nc(N2CCCCCC2)ncc1S(=O)(=O)c1cccs1,+
COc1ccc(OC)c(Nc2nc(NCc3ccccc3)nc3c2cnn3-c2ccccc2)c1,i
CCCCC(=O)Nc1ccc(Nc2nc(C)cc(N(C)C)n2)cc1,i
O=c1cc(CN2CCN(c3ccc(F)cc3)CC2)nc2nc(NCc3ccc(F)cc3)[nH]n12,i
CCCCNC(=O)C1CCN(c2ccc(-c3ccc(C)cc3)nn2)CC1,i
O=C(COc1ccc(Cl)cc1)Nc1cccc(N2CCCS2(=O)=O)c1,i
Cc1ccc(C)c(CN2CCCN(CC(=O)NC3CCCC3)S2(=O)=O)c1,i
Cc1cc(N(C)C)nc(N2CCN(S(=O)(=O)c3ccc(F)cc3)CC2)n1,+
CCN(CC)c1nccc(-c2cc(C(=O)O)ccn2)n1,i
Cc1cccc(NC(=O)Cn2nc(N3CCN(c4ccc(F)cc4)CC3)ccc2=O)c1,i
Cc1nc2nc[nH]n2c(=O)c1NC(=O)Nc1ccc(F)cc1F,i
CCn1cnnc1C(C)NC(=O)c1cnc2ccccc2c1 (centres undefined),i
Cc1ccc(S(=O)(=O)NCCn2c(C(F)(F)F)nc3cccnc32)cc1C,i
CCc1nc2nc(C)c(NC(=O)Nc3cccc(C(F)(F)F)c3)c(=O)n2[nH]1,i
CC(=O)N1c2ccc(S(=O)(=O)N3CCOCC3)cc2CC1C(=O)NCCN1CCCC1 (centres undefined),+
CC(C)(C)c1ccc(CN2C(=O)N(c3cc(F)ccc3F)S(=O)(=O)c3ccccc32)cc1,i
O=C(c1cnc(-c2cccnc2)nc1)N(Cc1ccco1)Cc1cccs1,i
CCCCc1ncc(CN2CCC3(CCCN(C(=O)C(C)(C)C)C3)C2)[nH]1 (centres undefined),i
COC(=O)c1cc(S(=O)(=O)N2CCCC2C(=O)N2CCN(c3cccc(OC)c3)CC2)cn1C (centres undefined),i
C1=CC(Cc2n[nH]c(Cc3ccccc3)n2)CC1 (centres undefined),i
COCCn1c(CNS(=O)(=O)c2ccccc2)nc2cccnc21,i
Cc1ccccc1OCC(=O)Nc1ccc(C)c(OCc2cc(=O)n3cccc(C)c3n2)c1,+
Cc1ccc(S(=O)(=O)N(Cc2nc3nc(C)c(Cl)c(C)n3n2)c2ccccc2)cc1,i
Cc1cc(N2CCCC2)nc(N2CCN(S(=O)(=O)c3ccccc3)CC2)n1,i
Cc1ccn2c(=O)cc(COc3cccc(NC(=O)c4cccs4)c3)nc2c1,i
